Source: PubChem (several laboratories)
This is a sample that favours compounds with a hit; in the whole collection about 4.5% have one here.
Mdm2 MdmX PPI: inhibitors of human Mdm2/MdmX interaction. O15151+Q00987. SaOS-2 split-luciferase Mdm2/MdmX complementation, luminescence. inhibition, % at 8 µM. 330,000 tested, 3% active;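 active means inhibition of at least 50% at 8 µM in the primary screen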
Jurkat NFkB inh: lowers PMA/ionomycin-induced NF-kB signal in Jurkat cells | PMA/ionomycin-induced NF-kB luciferase reporter, luminescence | inhibition, % at 4 µM | 330,000 tested, 0.53% active | AID 435003; in the data active means inhibition above about 50%
Beta apoptosis: beta cell apoptosis inhibition | 300,000 tested, 0.8% active | AID 435005 | INS-1E cytokine-induced death, ATP luminescence, 48 h; percent of positive-control rescue, neutral wells zero | protection from apoptosis, % (concentration not given with the values);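 active means Every replicate reaches about 75%, or at least half do and their mean reaches it too, limit read from the data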;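 further: higher means more ATP so stronger rescue from cytokine killing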
Gli-Sufu block: Gli-Sufu pathway antagonism; 340,000 tested, 0.74% active; AID 588413; inhibition, % at 5 µM; Sufu-KO-LIGHT fibroblasts, Gli luciferase reporter luminescence;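 active means inhibition above about 55%, limit read from the data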
697 NFkB inh: inhibitors of the PMA/ionomycin-induced NF-kB reporter in 697 B cells; AID 435022; 330,000 tested, 0.33% active; 697 B-cell NF-kB luciferase reporter, 16 h; inhibition, % at 4 µM; in the data active means inhibition above about 35%
CSC inhib: cancer stem cell inhibition | inhibition, % at 7.5 µM | 300,000 tested, 1.1% active | cancer stem cell-like cells viability, luminescence; in the data active means inhibition above about 75%; tested in HMLE shEcad cells
Gli antag conf: Gli-SUFU antagonism confirmation, single concentration | shares compounds with Gli-Sufu block | inhibition, % at 5 µM | Sufu-KO-LIGHT cells, Gli luciferase reporter, luminescence | 2,500 tested, 40% active | AID 602428;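 active means mean inhibition at 5 µM reaching about 45%, limit read from the data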
SufuKO cytotox: cytotoxic in Gli-SUFU antagonist counter-screen | shares compounds with Gli-Sufu block | Sufu-KO-LIGHT cells cytotoxicity, ATP luminescence | cytotoxicity, % at 5 µM | 2,500 tested, 32% active | AID 651994;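 active means mean cytotoxicity at 5 µM above about 25%, limit read from the data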;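 further: cells exposed to compound overnight for roughly 16 to 18 hours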
Wnt3a counter: Wnt3a reporter inhibition counter-screen. shares compounds with Gli-Sufu block. 2,500 tested, 20% active. inhibition, % at 6.25 µM. Wnt-LIGHT cells, Wnt3a-driven luciferase reporter, luminescence;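 active means mean inhibition above about 25%, limit read from the data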
Hits are given with their value.

`C=CCC[C@@H](Cc1ccc(F)cc1)C(=O)OC[C@@H](Cc1c[nH]c2ccccc12)NC(=O)[C@@H](CC=C)CC(=O)NCCO` gave Mdm2 MdmX PPI inactive, Jurkat NFkB inh inactive, Gli-Sufu block inactive and 697 NFkB inh inactive.
Screening Cc1cc(OC(C)C(=O)N2CCN(c3ccc(F)cc3)CC2)c2c(C)cc(=O)oc2c1 (stereo not given) returned Mdm2 MdmX PPI inactive, Jurkat NFkB inh inactive, Beta apoptosis inactive, Gli-Sufu block inactive, 697 NFkB inh inactive and CSC inhib inactive.
Cc1ccc(C)c(NC(=S)NC2CC3CCC(C2)N3Cc2ccco2)c1 (stereo not given) was read as Mdm2 MdmX PPI inactive, Jurkat NFkB inh inactive, Beta apoptosis inactive, Gli-Sufu block 76, 697 NFkB inh inactive, CSC inhib inactive, Gli antag conf inactive, SufuKO cytotox inactive and Wnt3a counter inactive.
O=S(=O)(CCN1C=CC(C(F)(F)F)=NCC1)c1ccc(Cl)cc1Cl was read as Mdm2 MdmX PPI inactive, Jurkat NFkB inh inactive, Beta apoptosis inactive, Gli-Sufu block inactive, 697 NFkB inh inactive and CSC inhib inactive.
Screening CCO/C(=C/c1sc2ccc(OC)cc2[n+]1CCCS(=O)(=O)[O-])CC returned Mdm2 MdmX PPI inactive, Jurkat NFkB inh inactive, Beta apoptosis inactive, Gli-Sufu block inactive, 697 NFkB inh inactive and CSC inhib inactive.
CC(/C=C1\SC(=S)N(NC(=O)c2ccc(C)cc2)C1=O)=C\c1ccccc1 was read as Mdm2 MdmX PPI inactive, Jurkat NFkB inh inactive, Gli-Sufu block inactive, 697 NFkB inh inactive and CSC inhib inactive.
`Cn1c(=O)c2c(nc(NCc3ccc4c(c3)OCO4)n2Cc2ccccc2)n(C)c1=O` gave Mdm2 MdmX PPI inactive, Jurkat NFkB inh inactive, Gli-Sufu block 64, 697 NFkB inh inactive, CSC inhib inactive, Gli antag conf 62, SufuKO cytotox 32 and Wnt3a counter inactive.
CCCCCOC(=O)C1=C(C)NC(=O)NC1c1ccc2c(c1)OCO2 (stereo not given) was read as Mdm2 MdmX PPI inactive, Jurkat NFkB inh inactive, Beta apoptosis inactive, Gli-Sufu block inactive, 697 NFkB inh inactive and CSC inhib inactive.
`COc1ccc(-c2cc(C)no2)cc1S(=O)(=O)NCCCN1CCCCCC1` gave Mdm2 MdmX PPI inactive, Jurkat NFkB inh inactive, Beta apoptosis inactive, Gli-Sufu block inactive, 697 NFkB inh inactive and CSC inhib inactive.
Screening CNC(=S)N(CCN(C)C)Cc1cc2cc3c(cc2[nH]c1=O)OCO3 returned Mdm2 MdmX PPI inactive, Jurkat NFkB inh inactive, Beta apoptosis inactive, Gli-Sufu block inactive, 697 NFkB inh inactive and CSC inhib inactive.
`O=C(O)c1ccc(N/N=C/c2ccc(OC(=O)c3ccccc3Cl)cc2)cc1` gave Mdm2 MdmX PPI inactive, Jurkat NFkB inh inactive, Beta apoptosis inactive, Gli-Sufu block 61, 697 NFkB inh inactive, CSC inhib inactive, Gli antag conf 64, SufuKO cytotox inactive and Wnt3a counter 79.
Fc1ccc(NC(=S)N/N=C/c2ccc(F)c(F)c2)cc1 was read as Mdm2 MdmX PPI inactive, Jurkat NFkB inh inactive, Beta apoptosis inactive, Gli-Sufu block inactive, 697 NFkB inh inactive and CSC inhib inactive.
For N#C/C(=C\c1ccc(-c2ccc([N+](=O)[O-])cc2)o1)C(=O)Nc1nc(-c2cccs2)cs1 the results were Mdm2 MdmX PPI inactive, Jurkat NFkB inh inactive, Beta apoptosis inactive, Gli-Sufu block 70, 697 NFkB inh inactive, CSC inhib inactive, Gli antag conf 80, SufuKO cytotox inactive and Wnt3a counter 44.
For O=[N+]([O-])c1ccc(N2CCN(c3ccccn3)CC2)c(Cl)c1 the results were Mdm2 MdmX PPI inactive, Jurkat NFkB inh inactive, Beta apoptosis inactive, Gli-Sufu block inactive and 697 NFkB inh inactive.
`CCOc1cc(S(=O)(=O)NCc2cccs2)ccc1Cl` gave Mdm2 MdmX PPI inactive, Jurkat NFkB inh inactive, Beta apoptosis inactive, Gli-Sufu block inactive, 697 NFkB inh inactive and CSC inhib inactive.
Screening CCOC(=O)c1c(SCCN2CCCCC2)n(-c2ccccc2)c(=S)n(-c2ccccc2)c1=O returned Gli-Sufu block inactive.
Screening CC(=O)N1CCN(C(=O)CN2C(=O)NC(C)(c3ccc4ccccc4c3)C2=O)CC1 (stereo not given) returned Mdm2 MdmX PPI inactive, Jurkat NFkB inh inactive, Beta apoptosis inactive, Gli-Sufu block inactive and 697 NFkB inh inactive.
`Cc1cc(C)n(C(C)CC(=O)Nc2ccc(-c3ccno3)cc2)n1` (stereo not given) gave Mdm2 MdmX PPI inactive, Jurkat NFkB inh inactive, Gli-Sufu block 56, 697 NFkB inh inactive, CSC inhib inactive, Gli antag conf inactive, SufuKO cytotox inactive and Wnt3a counter inactive.
Screening COc1nc(NCCC2=CCCCC2)nc(OC)n1 returned Mdm2 MdmX PPI inactive, Jurkat NFkB inh inactive, Beta apoptosis inactive, Gli-Sufu block 99, 697 NFkB inh inactive, CSC inhib inactive, Gli antag conf inactive, SufuKO cytotox inactive and Wnt3a counter inactive.
Screening COc1ccc(Nc2c3ccccc3nc3ccccc23)cc1 returned Mdm2 MdmX PPI inactive, Jurkat NFkB inh inactive, Beta apoptosis inactive, Gli-Sufu block inactive, 697 NFkB inh inactive, CSC inhib inactive, Gli antag conf 56, SufuKO cytotox 31 and Wnt3a counter inactive.
Screening CN(C(=O)C1CCCO1)C1CCS(=O)(=O)C1 (stereo not given) returned Mdm2 MdmX PPI inactive, Jurkat NFkB inh inactive, Gli-Sufu block inactive, 697 NFkB inh inactive and CSC inhib inactive.
Screening CCCOCC(O)CC(Cc1ccccc1)C(=O)NN (stereo not given) returned Mdm2 MdmX PPI inactive, Jurkat NFkB inh inactive, Beta apoptosis inactive, Gli-Sufu block inactive, 697 NFkB inh inactive and CSC inhib inactive.
For Cc1cc(C)nc(NC(=O)Nc2ccc(F)cc2F)n1 the results were Mdm2 MdmX PPI inactive, Jurkat NFkB inh inactive, Beta apoptosis inactive, Gli-Sufu block inactive, 697 NFkB inh inactive and CSC inhib inactive.
Screening Cn1c(=O)c2[nH]c(CCCCCCCCc3nc4ccccc4[nH]3)nc2n(C)c1=O returned Gli-Sufu block 57, Gli antag conf 66, SufuKO cytotox 28 and Wnt3a counter inactive.
Screening CN1/C(=C\C(=O)COC(=O)c2ccco2)C(C)(C)c2ccccc21 returned Mdm2 MdmX PPI inactive, Jurkat NFkB inh inactive, Beta apoptosis inactive, Gli-Sufu block inactive, 697 NFkB inh inactive and CSC inhib inactive.
`Cc1nc(N2CCc3ccccc3C2)[nH]c(=O)c1Cc1ccccc1` gave Mdm2 MdmX PPI inactive, Jurkat NFkB inh inactive, Beta apoptosis inactive, Gli-Sufu block inactive, 697 NFkB inh inactive and CSC inhib inactive.
